Measurements published in ChEMBL document CHEMBL3988442, “University of Dundee, Small-Polar-MMV Screening Library” (2021).
Out of some 53,000 compounds screened, about 900 (1.7%) showed an effect of 50% or more. Many of the other results were omitted from the sample, so strong results are more common in it than they were.

system: Mycobacterium tuberculosis; assay: Cornell - Phenotypic assay to identify agents that inhibit growth of Mycobacterium tuberculosis; type: functional; set-up: scale not given: direction of the effect not stated beside the values; details: 10 mM as filed; unlikely as a test dose

Row | Compound | Percent Effect [%]
1 | COc1c(Br)c(C(=O)NC2CC2)nn1C | 20.51
2 | CCn1ccc(-c2cc(C(=O)O)n3ncc(Br)c3n2)n1 | 19.03
3 | COc1ncc(C(=O)NCc2ccc(Br)cc2)cn1 | 25.41
4 | Cc1ccccc1N1CCN(c2ccncn2)C(C)C1 (stereo unspecified) | 16.47
5 | CNc1ncc(CN(C)C(=O)c2c[nH]nc2-c2cccc(F)c2)cn1 | 11.75
6 | Fc1cnc(N2CCOC3(CCN(Cc4ccsc4)CC3)C2)nc1.O=C(O)C(F)(F)F.O=C(O)C(F)(F)F | 103.8
7 | CC(C)(C)n1ncc2c(=O)[nH]c(N3CCN(CCO)CC3)nc21 | 21.4
8 | COc1cccc(C2CC(=O)Nc3nc(N4CCOCC4)sc32)c1OC (stereo unspecified) | 84.05
9 | Cc1nc(Nc2cnccn2)cc(C2CCN(c3ncccn3)C2)n1 (stereo unspecified) | -14.64
10 | Cc1cc(C)n(CCNc2ncnc3c2NC(=O)CN3)n1 | 18.99
11 | CCOC1COC2(CCN(c3ccccn3)CC2)C1.O=C(O)C(F)(F)F (stereo unspecified) | 3.904
12 | CCOCC1CN(Cc2ccncc2)Cc2nn(C)cc21.O=C(O)C(F)(F)F.O=C(O)C(F)(F)F (stereo unspecified) | 12.3
13 | CCCc1ccc(OC23CCCN(CC2)C3)c(OC)c1 (stereo unspecified) | 51.62
14 | CCC(C)(C)n1nnnc1C(c1cccs1)N1CCc2ccccc2C1 (stereo unspecified) | 77.94
15 | CCSc1cc(C(=O)NCCc2nnc(-c3ccco3)[nH]2)ccn1 | -11.72
16 | O=C(O)C(F)(F)F.O=C(O)C(F)(F)F.O=C(c1ccc(F)cc1)N1CCN2C[C@H](OCc3cccnc3)C[C@H]2C1 | 19.5
17 | Cc1cc(OCC(=O)NC(C)c2ccc(N3CCOCC3)cc2)no1 (stereo unspecified) | 4.093
18 | CCOCCN1CCN(CCc2nc3ccccc3c(=O)[nH]2)CC1 | 106.8
19 | CCOc1ncccc1CNS(=O)(=O)c1ccc2c(c1)CCC2 | 13.09
20 | COc1cc(-c2cc(NC3CCCC3)nc3[nH]ccc23)nc(N)n1 | 98.19
21 | Nc1ncc(-c2ccc(NC(=O)[C@@H]3CCCCN3)cc2)cn1 | -8.73
22 | CNC(=O)NC(=O)CN(C)C(c1cccnc1)c1ccc(F)cc1F (stereo unspecified) | 14.91

Row | Compound | Percent Effect [%]
23 | CCCC(C#N)NC(=O)c1cc(Br)c2c(c1)OCCO2 (stereo unspecified) | 14.39
24 | COCCNC(=O)N1CCCC(COc2ccccc2)C1 (stereo unspecified) | 32.08
25 | O=C(CN1CCCC1Cn1cncn1)Nc1nccs1 (stereo unspecified) | 20.94
26 | N#Cc1ccc(N2CCC3(CCC(=O)N3CCN3CCCC3)CC2)nc1.O=C(O)C(F)(F)F.O=C(O)C(F)(F)F | 3.156
27 | CCc1nc(C(=O)N(CC)CC(=O)N(C)C)nn1-c1ccccc1Cl | 10.69
28 | Cc1ncc2c(n1)C1(CCN(C(=O)C3CC3)CC1)OCC2.Cl | 55.8
29 | CC(=O)N[C@@H]1CN(Cc2cccs2)C[C@H]1c1ccc(C)o1 | 10.2
30 | C[C@@H]1CN(C2CCN(Cc3nn(C)c4cccc(Cl)c34)CC2)C[C@H](C)O1 | -20.95
31 | CCCS(=O)(=O)N1CCN(c2ccnc(N3CCCC3)n2)CC1 | -0.1963
32 | Cn1cc(N2C(=O)CC[C@@H]3[C@H]2CCN3Cc2cccc(C#N)c2)cn1.O=C(O)C(F)(F)F.O=C(O)C(F)(F)F | 14.16
33 | Cc1nn(C)c(N(C)C)c1CNC(C)c1cccc(OC(C)C)c1 (stereo unspecified) | 54.17
34 | CC(C)Cn1ccc2c(NC(=O)c3n[nH]c4c3CCC4)cccc21 | 50.74
35 | COc1cccc(C2CC(=O)Nc3nc(N)sc32)c1OC (stereo unspecified) | 76.98
36 | O=C(O)C(F)(F)F.O=C1CC(c2ccncc2)C2(CCN(C(=O)c3ccc[nH]3)CC2)N1 (stereo unspecified) | -25.12
37 | COCc1nc(CNc2cccc(-c3ncon3)c2)cs1 | -0.7134
38 | CC(C)Oc1ccccc1C1CC(=O)Nc2nc(N3CCOCC3)sc21 (stereo unspecified) | 106.3
39 | CCOCC1CN(Cc2ccc(OC)cc2)Cc2nn(C)cc21.O=C(O)C(F)(F)F (stereo unspecified) | -10.16
40 | CNC(=O)C1CCCN(C(=O)c2cncs2)C1 (stereo unspecified) | 43.16
41 | CN(C)c1ccc(C(=O)NCCCc2ccccn2)cn1 | -1.76
42 | CC(C)c1cc(NC(=O)c2ccc(NC3CC3)nc2)[nH]n1 | -6.556
43 | Cc1cccc(SC2CCN(C(=O)CCCS(N)(=O)=O)CC2)c1 | 37.58
44 | C=C(C)COc1ccccc1C(=O)NCc1nc(C)cc(=O)[nH]1 | 11.83

Row | Compound | Percent Effect [%]
45 | CCNC(=O)CCc1c(C)nc2cc(O)nn2c1C | 3.574
46 | CCn1nnc(NCc2cc(Br)cc(Br)c2OC)n1 | 31.18
47 | Cc1cc(O)cc(C2CCCN2C(=O)c2ccncc2)n1 (stereo unspecified) | 3.916
48 | Cn1ncc2c1NC(=O)CC2c1c(F)cccc1Cl (stereo unspecified) | 13.6
49 | O=C(NCC(O)c1ccsc1)c1sccc1OC(F)F (stereo unspecified) | 14.09
50 | CN1CCC(Nc2ccc(Cl)cc2OCC(F)(F)F)C1=O (stereo unspecified) | 4.127
51 | Cc1cccnc1CN1CCN(c2noc(-c3ccccc3)n2)CC1 | 16.84
52 | CS(=O)(=O)N1CC(c2nc(N)ncc2-c2ccc(F)cc2)C1 | 26.29
53 | Cc1cnc(CN(C)C2CCN(Cc3sc(C)nc3C)C2)o1 (stereo unspecified) | -24.44
54 | CCC1=N[C@@]2(CC[C@@H]3CN(CC4CC4)C[C@@H]32)C(=O)N1CC.O=C(O)C(F)(F)F | 7.399
55 | Cc1cc(CN(C)C2CCCN(Cc3noc(C4CC4)n3)C2)on1 (stereo unspecified) | 2.145
56 | CN(CCOc1ccccc1F)C1CCOC1=O (stereo unspecified) | -18.35
57 | COc1cccc(CNCc2ccc(F)c(Cl)c2)c1O | 2.035
58 | O=C1CC(c2ccccc2)C2(CCN(Cc3ccccn3)CC2)N1 (stereo unspecified) | 1.787
59 | CC(C)(C)c1ncc(C(=O)NCCNC(=O)c2cccs2)s1 | -14.14
60 | COCc1nc(CNc2cccc(-c3nc(C)c(C)o3)c2)cs1 | 46.4
61 | CC(C)NC(=O)[C@@H](NC(=O)N1CCN(c2ccc(Cl)cc2)CC1)C(C)C | 70.57
62 | O=C1COc2cc(C(=O)NS(=O)(=O)c3ccc(F)c(F)c3)ccc2N1 | -19.76
63 | COc1ccc(NC(=O)Cn2nc(C)c(C(C)=O)c2C)cc1 | 109.6
64 | O=C(N1CCOCC1)N1C[C@H]2CN(Cc3nccs3)C[C@H]2C1.O=C(O)C(F)(F)F | 17.29
65 | CCc1ccccc1NCc1nc2[nH]c(C)c(C)c(=O)n2n1 | -10.14
66 | COc1ccc(C2SCC(=O)Nc3n[nH]cc32)c(OC)c1OC (stereo unspecified) | -14.08

Row | Compound | Percent Effect [%]
67 | COc1cc(C2Nc3cc(Cl)ccc3C3=NCCN32)cc(OC)c1OC (stereo unspecified) | -27.36
68 | CC(C)(C)OC(=O)N1CCn2c(nnc2C2CCCNC2)C1 (stereo unspecified) | -27.32
69 | COc1cccc(N2CCN(Cc3ccc4[nH]ccc4c3)CC2=O)c1 | 56.6
70 | CC(C)NC(=O)c1csc(NC2CC2)n1 | 29.51
71 | COC(=O)c1cccn1C1CCN(C(=O)c2ccc(C)[nH]c2=O)CC1 | -31.25
72 | Cc1cnn(C2CN(Cc3nc(-c4cccnc4)no3)C2)c1 | 3.209
73 | COCc1nnc(C(=O)N2CCCC(O)C2)o1 (stereo unspecified) | -16.94
74 | COCCn1ccc2cc(C(=O)NC3CCOC(C)(C)C3)ccc21 (stereo unspecified) | 51.29
75 | Cc1cccc(NC(=O)C2CCc3ccccc3N2)c1.Cl (stereo unspecified) | 44.23
76 | COc1cccc(CN(C)C(=O)CCC(=O)c2ccccc2)c1OC | 8.094
77 | CCCc1noc(CN2CCCC2c2ccsc2)n1 (stereo unspecified) | 52.86
78 | CCc1nnc(NC(=O)c2c3c(nn2C2CCS(=O)(=O)C2)CCC3)s1 (stereo unspecified) | -18.44
79 | CCN(Cc1cccc(C)c1)Cn1nc(C)c2c(C)onc2c1=O | -12.96
80 | CCOCCN1CCN(CCc2ccc3c(c2)CCO3)CC1 | -8.246
81 | CC(C)(C)CC(=O)N1CCC(c2nn(CCN)c3nccnc23)C1 (stereo unspecified) | -1.305
82 | O=C(NCCCN1CCOCC1)Nc1cnc2cc(Cl)ccc2c1O | 32.37
83 | CCc1cccc2c(CC(=O)N(C)CCN(C)C)c(C)[nH]c12.O=C(O)CC(O)(CC(=O)O)C(=O)O | 51.84
84 | Nc1ncc2c(n1)CN(C1CCCC1)C2=O | 100.2
85 | CC(=O)N1CCCC1c1nc(CN(C)C(=O)C(C)C)cc(N(C)C)n1 (stereo unspecified) | 52.18
86 | Cc1ccc2c(c1)C1(CCNCC1)CN2C(=O)CN(C)C.O=C(O)C(F)(F)F.O=C(O)C(F)(F)F | 0.8832
87 | O=C(c1cc(C2CC2)[nH]n1)N1CCN(Cc2ccccc2)CC1 | 7.865
88 | CCNC(=O)c1cn2cc(-c3ccccc3Cl)n(CC3CC3)c(=O)c2n1 | 93.59

Row | Compound | Percent Effect [%]
89 | Cc1nn(C)c2nc(-c3ccccn3)nc(NCCC3CCCN3C)c12 (stereo unspecified) | -44.58
90 | CN1CCC(N(CCc2ccccc2)C(=O)COCC2CCCO2)CC1 (stereo unspecified) | 41.94
91 | COc1ccc2cc(NC(=O)CCNc3ncccn3)cnc2c1 | -7.502
92 | Cc1noc(-c2cnc(NCC3CCCO3)nc2-c2ccco2)c1C (stereo unspecified) | 34.64
93 | COc1ccccc1Nc1nc2c(C)nn(C)c2c(=O)n1C | -35.16
94 | CCCN(CC1CC1)C(=O)Nc1ccc(N2CCSCC2)cc1C | 108.2
95 | Cc1nc(C)n(CC(=O)N2CCCC(c3cc4ccccc4cn3)C2)n1 (stereo unspecified) | -16.13
96 | CCc1nnc(Nc2cc(C)nc(C3CCN(c4ccncn4)C3)n2)s1 (stereo unspecified) | -19.2
97 | O=S(=O)(NCCCn1cncn1)c1ccc2c(c1)CCC2 | -2.394
98 | COc1ccc(CNC(=O)NC(C)(C(=O)O)c2ccco2)cc1F (stereo unspecified) | -25.47
99 | O=C(c1cc(-n2cccn2)ccn1)N(CC1CCC1)CC(F)(F)F | 16.8
100 | CC(C)CCN1C(=O)C2(NC(=O)c3ccccc3O2)c2ccccc21 (stereo unspecified) | 40.69
101 | Cc1cc(C)n(C2CN(Cc3ccccn3)C2)n1 | -9.481
102 | Cc1nc(-c2ccnn2C)cc(C2CCCN(S(C)(=O)=O)C2)n1 (stereo unspecified) | 29.58
103 | Cc1nc(CN2CC(CO)Oc3ccccc32)sc1C (stereo unspecified) | 83.41
104 | O=S(=O)(c1cccnc1)N1CCCCC1CCN1CCOCC1 (stereo unspecified) | -15.47
105 | CN(C)CC(=O)N1CC2(CCN(C(=O)Nc3ccccc3)C2)C1.O=C(O)C(F)(F)F | -36.23
106 | NC(=O)C(NC(=O)COC1CCCC1)c1ccccc1 (stereo unspecified) | 21.89
